Data reported in PubChem BioAssay (Tox21).
Values joined by “and” are separate entries in the source; they are usually repeats but may differ in a detail not shown here. Equal entries are not always repeated. Records with an inconclusive call do not appear. Where a call stands in place of a potency, no number is given. Active and inactive are the calls of the source. Calls follow the shape of the full dose curve.
Potency is read from the fitted curve at half-maximal effect.

These compounds were tested against Thyrotropin receptor (Homo sapiens) (UniProt P16473) (assay: qHTS assay to identify small molecule antagonists of the thyroid stimulating hormone receptor (TSHR) signaling pathway (AID 1259385; also: nearly all actives have a fitted effect of over 20% in size)). Settings: TSHR-HEK293 cAMP HTRF, TSH-stimulated antagonist mode; series mostly up to 92.4 µM.
Sequence of Thyrotropin receptor (Homo sapiens) (P16473 whole entry, looked up): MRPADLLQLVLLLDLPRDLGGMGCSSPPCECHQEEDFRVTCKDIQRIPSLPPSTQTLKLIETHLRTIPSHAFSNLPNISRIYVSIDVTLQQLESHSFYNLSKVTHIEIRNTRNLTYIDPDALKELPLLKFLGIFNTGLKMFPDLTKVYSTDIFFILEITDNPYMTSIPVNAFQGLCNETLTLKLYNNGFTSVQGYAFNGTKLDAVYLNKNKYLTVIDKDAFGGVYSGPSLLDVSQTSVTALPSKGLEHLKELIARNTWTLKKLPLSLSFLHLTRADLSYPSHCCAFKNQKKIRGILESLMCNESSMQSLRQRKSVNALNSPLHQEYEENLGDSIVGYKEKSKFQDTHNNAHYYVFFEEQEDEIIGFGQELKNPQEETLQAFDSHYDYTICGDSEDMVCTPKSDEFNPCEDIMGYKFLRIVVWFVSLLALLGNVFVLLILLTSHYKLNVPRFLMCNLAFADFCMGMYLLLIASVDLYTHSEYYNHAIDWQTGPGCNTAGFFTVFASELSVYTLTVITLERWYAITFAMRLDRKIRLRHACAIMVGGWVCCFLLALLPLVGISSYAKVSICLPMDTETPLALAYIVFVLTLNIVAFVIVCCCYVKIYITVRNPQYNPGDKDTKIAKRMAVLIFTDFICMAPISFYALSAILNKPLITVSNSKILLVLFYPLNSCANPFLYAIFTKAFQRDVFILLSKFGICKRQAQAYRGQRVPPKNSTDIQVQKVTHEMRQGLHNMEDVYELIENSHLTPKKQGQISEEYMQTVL
How it was run: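 TSHR-HEK293 cells were plated and held 18 h at 37C/5% CO2, then given compound plus Ro20-1724 and stimulated with TSH at 1.5 ng/mL final. After 30 min at room temperature, cAMP was detected with cAMP-d2/anti-cAMP-cryptate (1 h) by fluorescence.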
For CC1=C2C[C@H]3[C@@H](CC=C4C[C@@H](O)CC[C@@]43C)[C@@H]2CC[C@]12O[C@@H]1C[C@H](C)CN[C@H]1[C@H]2C, the Potency was “inactive”. In the case of CCCCC(CC)COC(=O)c1ccccc1C(=O)OCC(CC)CCCC (stereo unspecified), the Potency was “inactive”. With c1csc(-c2ccc(-c3cccs3)s2)c1 the Potency was “inactive”. With CC[N+]1(CC)CCC(OC(=O)C(O)(c2ccccc2)c2ccccc2)C1 (stereo unspecified) the Potency was “inactive”. For CNC(C)(C)Cc1ccccc1, the Potency was “inactive”. In the case of CCCCON=O, the Potency was “inactive”. For CNC(=O)O/N=C(\C)C(C)S(C)(=O)=O (stereo unspecified), the Potency was “inactive”. With N#CCCl the Potency was “inactive”. In the case of C[C@]12Cc3cn[nH]c3C[C@@H]1CC[C@@H]1[C@@H]2CC[C@@]2(C)[C@H]1CC[C@]2(C)O, the Potency was “inactive”. With CC1CCCC1 the Potency was “inactive”. For CCOP(=O)(Sc1ccccc1)Sc1ccccc1, the Potency was “inactive”. In the case of CCOP(=S)(OCC)Oc1cc(C)nc(N(CC)CC)n1, the Potency was 30.6 µM (active). In the case of Clc1ccc(C(c2ccc(Cl)cc2)C(Cl)Cl)cc1, the Potency was 62.1 µM (active) and 61.1 µM (active). CCCN was tested, and the Potency was “inactive”. CC(Cc1ccc2c(c1)OCO2)NO (stereo unspecified) was tested, and the Potency was “inactive”. CN=C=O was tested, and the Potency was “inactive”. For Cc1cc2c3c(c1)C(c1ccccc1)=N[C@@H](NC(=O)c1ccncc1)C(=O)N3CC2, the Potency was “inactive”. For CN(C)CCc1c[nH]c2ccccc12, the Potency was “inactive”. In the case of ClC1(Cl)C2(Cl)C3(Cl)C4(Cl)C(Cl)(Cl)C5(Cl)C3(Cl)C1(Cl)C5(Cl)C24Cl (stereo unspecified), the Potency was “inactive”. In the case of CN1C(=O)[C@@H](NC(=O)c2cc3ccccc3[nH]2)N=C(c2ccccc2)c2ccccc21, the Potency was “inactive”. With COP(=S)(OC)Oc1nc(Cl)c(Cl)cc1Cl the Potency was “inactive”.
